Experimental findings from ChEMBL document CHEMBL1961873, “Compounds: GSK PKIS; Assays: Nanosyn kinase panel” (2012) are described below.

Assay [1] concerns the target Protein kinase C gamma type (Homo sapiens) (UniProt P05129). The conditions noted are these: at 1 µM.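 Also: each value is an averaged percent inhibition of the enzyme.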
Assay [2] has as its target T1, Protein kinase C iota type (Homo sapiens) (UniProt P41743).
T1 sequence (whole entry): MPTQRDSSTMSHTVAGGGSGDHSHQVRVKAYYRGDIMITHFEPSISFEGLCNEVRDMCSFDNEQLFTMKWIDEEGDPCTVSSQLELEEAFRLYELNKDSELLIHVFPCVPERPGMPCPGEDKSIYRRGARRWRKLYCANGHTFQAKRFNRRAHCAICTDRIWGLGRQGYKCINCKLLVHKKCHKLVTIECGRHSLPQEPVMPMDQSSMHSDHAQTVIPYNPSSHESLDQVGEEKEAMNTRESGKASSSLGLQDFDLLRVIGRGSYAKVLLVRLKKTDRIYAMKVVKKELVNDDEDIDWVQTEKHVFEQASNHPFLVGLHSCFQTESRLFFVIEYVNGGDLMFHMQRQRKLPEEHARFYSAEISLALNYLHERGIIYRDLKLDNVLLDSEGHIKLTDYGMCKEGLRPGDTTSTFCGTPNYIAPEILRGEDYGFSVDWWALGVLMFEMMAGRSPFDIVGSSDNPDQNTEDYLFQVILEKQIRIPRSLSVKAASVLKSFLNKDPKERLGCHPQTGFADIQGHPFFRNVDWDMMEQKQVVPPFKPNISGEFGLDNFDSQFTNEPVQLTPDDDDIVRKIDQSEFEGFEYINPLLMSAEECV
The note with it: at 0.1 µM.

Assay [3] deals with T1, Protein kinase C iota type (Homo sapiens). The conditions noted are these: at 1 µM.
Assay [4] deals with Protein kinase C theta type (Homo sapiens) (UniProt Q04759). The note with it: at 0.1 µM.
Chain of Protein kinase C theta type (Homo sapiens) (Q04759 whole entry, looked up): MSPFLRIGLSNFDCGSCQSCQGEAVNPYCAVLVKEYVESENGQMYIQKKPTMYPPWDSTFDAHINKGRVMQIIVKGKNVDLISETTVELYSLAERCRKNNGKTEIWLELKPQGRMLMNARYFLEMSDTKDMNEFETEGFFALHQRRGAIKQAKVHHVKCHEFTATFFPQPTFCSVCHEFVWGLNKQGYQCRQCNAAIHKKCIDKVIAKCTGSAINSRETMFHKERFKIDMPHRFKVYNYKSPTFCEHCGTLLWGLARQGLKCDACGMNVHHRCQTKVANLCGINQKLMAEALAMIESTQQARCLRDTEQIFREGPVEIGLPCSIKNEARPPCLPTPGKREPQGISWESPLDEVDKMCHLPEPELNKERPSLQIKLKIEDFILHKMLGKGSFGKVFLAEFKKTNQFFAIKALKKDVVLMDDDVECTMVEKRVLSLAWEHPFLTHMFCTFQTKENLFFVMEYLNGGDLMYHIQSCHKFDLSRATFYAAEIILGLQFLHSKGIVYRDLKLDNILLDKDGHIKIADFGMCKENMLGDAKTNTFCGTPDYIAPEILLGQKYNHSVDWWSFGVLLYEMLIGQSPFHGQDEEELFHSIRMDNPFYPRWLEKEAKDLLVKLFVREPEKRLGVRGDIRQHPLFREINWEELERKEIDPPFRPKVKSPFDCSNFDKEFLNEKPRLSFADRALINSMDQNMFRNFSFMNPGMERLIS
Assay [5] shares this target. The conditions noted are these: at 1 µM.
For assay [6], the target named is Protein kinase C beta type (Homo sapiens) (UniProt P05771). The conditions noted are these: at 0.1 µM.
Chain of Protein kinase C beta type (Homo sapiens) (P05771 2-671 limits assumed): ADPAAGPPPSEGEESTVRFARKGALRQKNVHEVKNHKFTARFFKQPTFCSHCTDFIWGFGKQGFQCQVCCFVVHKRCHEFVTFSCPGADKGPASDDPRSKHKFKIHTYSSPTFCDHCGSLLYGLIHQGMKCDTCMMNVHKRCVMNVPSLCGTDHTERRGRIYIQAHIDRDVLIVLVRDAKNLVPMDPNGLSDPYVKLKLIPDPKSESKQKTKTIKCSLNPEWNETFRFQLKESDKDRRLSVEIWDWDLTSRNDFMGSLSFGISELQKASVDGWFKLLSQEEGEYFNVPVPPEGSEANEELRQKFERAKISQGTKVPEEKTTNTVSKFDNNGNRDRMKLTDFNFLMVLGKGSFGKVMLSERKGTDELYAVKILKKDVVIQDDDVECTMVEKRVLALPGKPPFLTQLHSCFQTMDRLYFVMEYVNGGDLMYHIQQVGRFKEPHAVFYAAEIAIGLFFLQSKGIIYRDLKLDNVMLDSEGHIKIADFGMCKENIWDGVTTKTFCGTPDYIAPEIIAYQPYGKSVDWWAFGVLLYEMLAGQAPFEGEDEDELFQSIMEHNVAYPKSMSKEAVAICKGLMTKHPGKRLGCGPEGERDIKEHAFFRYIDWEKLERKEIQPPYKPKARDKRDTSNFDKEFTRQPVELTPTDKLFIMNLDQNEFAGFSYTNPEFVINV
Assay [7] shares this target. The note with it: at 1 µM.
Assay [8] addresses T2, Serine/threonine-protein kinase D1 (Homo sapiens) (UniProt Q15139).
T2 sequence (whole entry): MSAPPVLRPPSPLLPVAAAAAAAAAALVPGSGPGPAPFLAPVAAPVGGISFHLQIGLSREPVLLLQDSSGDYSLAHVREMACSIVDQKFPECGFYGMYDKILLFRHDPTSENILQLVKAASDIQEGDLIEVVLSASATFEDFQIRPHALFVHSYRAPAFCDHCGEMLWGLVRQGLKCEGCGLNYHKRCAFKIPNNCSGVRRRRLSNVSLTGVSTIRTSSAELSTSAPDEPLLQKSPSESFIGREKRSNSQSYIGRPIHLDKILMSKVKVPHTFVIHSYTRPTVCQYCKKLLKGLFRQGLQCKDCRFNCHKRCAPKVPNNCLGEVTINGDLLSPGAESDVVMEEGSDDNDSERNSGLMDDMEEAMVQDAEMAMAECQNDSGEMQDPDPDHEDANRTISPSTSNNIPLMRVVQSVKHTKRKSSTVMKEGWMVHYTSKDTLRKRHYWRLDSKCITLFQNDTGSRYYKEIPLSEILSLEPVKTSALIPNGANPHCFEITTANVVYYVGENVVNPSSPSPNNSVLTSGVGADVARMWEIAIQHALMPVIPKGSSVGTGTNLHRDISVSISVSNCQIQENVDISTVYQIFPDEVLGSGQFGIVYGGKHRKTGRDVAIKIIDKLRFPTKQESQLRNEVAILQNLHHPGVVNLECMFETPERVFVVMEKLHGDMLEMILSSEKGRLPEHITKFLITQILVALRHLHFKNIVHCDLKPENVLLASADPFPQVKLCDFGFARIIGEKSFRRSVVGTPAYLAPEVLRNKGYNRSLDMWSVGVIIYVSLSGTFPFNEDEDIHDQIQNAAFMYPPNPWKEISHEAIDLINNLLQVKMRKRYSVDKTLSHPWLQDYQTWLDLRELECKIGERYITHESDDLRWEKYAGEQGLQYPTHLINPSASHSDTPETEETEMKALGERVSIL
The note with it: at 0.1 µM.

Assay [9] has as its target T2, Serine/threonine-protein kinase D1 (Homo sapiens). The conditions noted are these: at 1 µM.
Assay [10] deals with T3, Serine/threonine-protein kinase D2 (Homo sapiens) (UniProt Q9BZL6).
T3 sequence (whole entry): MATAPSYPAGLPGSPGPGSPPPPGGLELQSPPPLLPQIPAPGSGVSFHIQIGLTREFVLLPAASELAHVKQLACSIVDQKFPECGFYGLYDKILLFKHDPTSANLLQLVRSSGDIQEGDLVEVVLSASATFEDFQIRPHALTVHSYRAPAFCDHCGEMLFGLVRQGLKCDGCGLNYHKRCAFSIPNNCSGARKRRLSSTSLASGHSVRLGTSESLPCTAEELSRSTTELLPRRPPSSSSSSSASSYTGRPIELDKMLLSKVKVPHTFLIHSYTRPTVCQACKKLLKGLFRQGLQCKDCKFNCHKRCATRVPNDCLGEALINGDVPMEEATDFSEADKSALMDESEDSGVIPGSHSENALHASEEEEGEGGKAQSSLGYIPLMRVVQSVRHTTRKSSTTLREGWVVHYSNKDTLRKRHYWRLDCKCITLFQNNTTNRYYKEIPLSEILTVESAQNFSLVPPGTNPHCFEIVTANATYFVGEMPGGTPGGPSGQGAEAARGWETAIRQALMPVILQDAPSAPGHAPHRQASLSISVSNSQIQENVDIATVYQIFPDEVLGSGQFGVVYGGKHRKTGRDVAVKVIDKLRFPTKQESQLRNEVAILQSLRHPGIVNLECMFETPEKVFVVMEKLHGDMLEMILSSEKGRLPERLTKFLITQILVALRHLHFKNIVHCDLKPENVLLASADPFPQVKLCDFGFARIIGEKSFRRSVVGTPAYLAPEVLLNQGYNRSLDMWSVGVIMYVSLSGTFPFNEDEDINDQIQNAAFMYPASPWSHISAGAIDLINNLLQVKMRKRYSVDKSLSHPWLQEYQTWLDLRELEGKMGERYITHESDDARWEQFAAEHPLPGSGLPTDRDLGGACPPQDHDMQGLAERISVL
The conditions noted are these: at 0.1 µM.

Assay [11] concerns the target T3, Serine/threonine-protein kinase D2 (Homo sapiens). The note with it: at 1 µM.
Assay [12] has as its target T4, Serine/threonine-protein kinase D3 (Homo sapiens) (UniProt O94806).
T4 sequence (whole entry): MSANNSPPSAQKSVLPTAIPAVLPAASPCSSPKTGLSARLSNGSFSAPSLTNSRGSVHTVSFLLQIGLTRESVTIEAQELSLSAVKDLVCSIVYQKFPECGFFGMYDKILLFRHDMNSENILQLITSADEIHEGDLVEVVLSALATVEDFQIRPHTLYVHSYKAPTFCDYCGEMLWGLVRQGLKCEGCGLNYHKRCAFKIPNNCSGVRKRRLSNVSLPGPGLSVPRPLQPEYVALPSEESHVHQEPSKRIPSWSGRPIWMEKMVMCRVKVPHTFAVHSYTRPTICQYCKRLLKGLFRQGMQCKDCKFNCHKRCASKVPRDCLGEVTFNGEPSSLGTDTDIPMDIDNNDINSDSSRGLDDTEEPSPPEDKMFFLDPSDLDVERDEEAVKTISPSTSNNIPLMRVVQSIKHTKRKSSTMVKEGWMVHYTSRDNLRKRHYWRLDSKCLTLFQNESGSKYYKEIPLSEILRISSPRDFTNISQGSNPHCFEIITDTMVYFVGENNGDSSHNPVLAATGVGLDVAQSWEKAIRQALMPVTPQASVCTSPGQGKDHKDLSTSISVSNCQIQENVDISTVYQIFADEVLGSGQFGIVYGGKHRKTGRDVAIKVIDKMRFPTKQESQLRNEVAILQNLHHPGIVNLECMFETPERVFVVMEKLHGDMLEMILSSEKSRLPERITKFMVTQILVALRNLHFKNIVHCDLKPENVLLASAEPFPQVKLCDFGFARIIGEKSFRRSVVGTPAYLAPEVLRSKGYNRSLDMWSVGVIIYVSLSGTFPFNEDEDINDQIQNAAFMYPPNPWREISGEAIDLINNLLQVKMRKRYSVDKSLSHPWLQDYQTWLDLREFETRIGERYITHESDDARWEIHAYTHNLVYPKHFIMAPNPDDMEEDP
The note with it: at 0.1 µM.

Assay [13] has as its target T4, Serine/threonine-protein kinase D3 (Homo sapiens). The note with it: at 1 µM.
Assay [14] addresses T5, cGMP-dependent protein kinase 1 (Homo sapiens) (UniProt Q13976).
T5 sequence (whole entry): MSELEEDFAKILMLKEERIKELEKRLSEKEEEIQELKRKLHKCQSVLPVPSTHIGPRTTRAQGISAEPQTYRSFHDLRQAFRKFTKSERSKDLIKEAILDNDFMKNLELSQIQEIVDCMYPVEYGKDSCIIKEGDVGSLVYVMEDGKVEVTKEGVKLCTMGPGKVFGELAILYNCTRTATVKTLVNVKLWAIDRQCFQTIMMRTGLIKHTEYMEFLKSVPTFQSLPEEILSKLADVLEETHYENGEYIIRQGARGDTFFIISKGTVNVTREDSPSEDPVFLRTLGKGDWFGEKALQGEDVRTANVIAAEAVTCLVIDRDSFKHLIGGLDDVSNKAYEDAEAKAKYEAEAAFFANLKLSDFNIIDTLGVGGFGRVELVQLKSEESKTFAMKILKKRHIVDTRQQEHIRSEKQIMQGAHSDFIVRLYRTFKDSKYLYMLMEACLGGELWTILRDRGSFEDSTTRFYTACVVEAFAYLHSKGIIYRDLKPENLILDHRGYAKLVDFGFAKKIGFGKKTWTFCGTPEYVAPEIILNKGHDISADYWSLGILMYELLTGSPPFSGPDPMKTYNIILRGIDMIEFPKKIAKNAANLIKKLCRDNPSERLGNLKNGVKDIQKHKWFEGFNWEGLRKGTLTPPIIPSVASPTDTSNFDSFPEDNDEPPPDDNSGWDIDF
The note with it: at 0.1 µM.

For assay [15], the target named is T5, cGMP-dependent protein kinase 1 (Homo sapiens). The conditions noted are these: at 1 µM.
Assay [16] deals with T6, cGMP-dependent protein kinase 2 (Homo sapiens) (UniProt Q13237).
T6 sequence (whole entry): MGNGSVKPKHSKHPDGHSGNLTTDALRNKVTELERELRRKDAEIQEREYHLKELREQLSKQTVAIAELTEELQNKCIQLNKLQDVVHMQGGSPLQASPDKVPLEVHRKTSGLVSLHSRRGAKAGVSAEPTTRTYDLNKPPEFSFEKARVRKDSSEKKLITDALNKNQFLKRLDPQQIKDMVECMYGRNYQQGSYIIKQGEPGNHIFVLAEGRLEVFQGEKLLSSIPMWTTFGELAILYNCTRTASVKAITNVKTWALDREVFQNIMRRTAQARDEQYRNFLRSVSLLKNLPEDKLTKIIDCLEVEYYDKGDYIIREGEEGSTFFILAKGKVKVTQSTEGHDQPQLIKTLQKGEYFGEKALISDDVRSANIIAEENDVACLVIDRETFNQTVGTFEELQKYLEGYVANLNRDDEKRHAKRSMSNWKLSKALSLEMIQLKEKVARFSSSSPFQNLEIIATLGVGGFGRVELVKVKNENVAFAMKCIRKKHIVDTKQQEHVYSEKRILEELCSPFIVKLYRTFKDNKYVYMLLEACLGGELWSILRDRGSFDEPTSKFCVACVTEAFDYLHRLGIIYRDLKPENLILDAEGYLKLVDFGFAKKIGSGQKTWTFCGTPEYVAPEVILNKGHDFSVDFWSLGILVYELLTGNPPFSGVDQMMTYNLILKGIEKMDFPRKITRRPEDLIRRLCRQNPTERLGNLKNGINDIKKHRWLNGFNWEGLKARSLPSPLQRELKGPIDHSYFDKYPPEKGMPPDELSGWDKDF
The conditions noted are these: at 0.1 µM.

Assay [17] has as its target T6, cGMP-dependent protein kinase 2 (Homo sapiens). The note with it: at 1 µM.
Assay [18] addresses T7, cAMP-dependent protein kinase catalytic subunit PRKX (Homo sapiens) (UniProt P51817).
T7 sequence (whole entry): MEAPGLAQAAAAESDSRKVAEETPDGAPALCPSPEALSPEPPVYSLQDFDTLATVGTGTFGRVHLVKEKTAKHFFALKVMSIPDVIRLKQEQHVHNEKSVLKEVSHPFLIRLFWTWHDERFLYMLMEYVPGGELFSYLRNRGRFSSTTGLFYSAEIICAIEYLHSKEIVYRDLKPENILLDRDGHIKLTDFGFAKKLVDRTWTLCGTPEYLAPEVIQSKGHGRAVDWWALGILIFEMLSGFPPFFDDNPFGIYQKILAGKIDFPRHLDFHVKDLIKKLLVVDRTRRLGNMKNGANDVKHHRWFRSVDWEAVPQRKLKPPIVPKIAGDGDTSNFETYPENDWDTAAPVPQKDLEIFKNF
The note with it: at 0.1 µM.

Assay [19] concerns the target T7, cAMP-dependent protein kinase catalytic subunit PRKX (Homo sapiens). The note with it: at 1 µM.
Assay [20] deals with Rho-associated protein kinase 1 (Homo sapiens) (UniProt Q13464). The note with it: at 0.1 µM.
Chain of Rho-associated protein kinase 1 (Homo sapiens) (Q13464 2-1354 limits assumed): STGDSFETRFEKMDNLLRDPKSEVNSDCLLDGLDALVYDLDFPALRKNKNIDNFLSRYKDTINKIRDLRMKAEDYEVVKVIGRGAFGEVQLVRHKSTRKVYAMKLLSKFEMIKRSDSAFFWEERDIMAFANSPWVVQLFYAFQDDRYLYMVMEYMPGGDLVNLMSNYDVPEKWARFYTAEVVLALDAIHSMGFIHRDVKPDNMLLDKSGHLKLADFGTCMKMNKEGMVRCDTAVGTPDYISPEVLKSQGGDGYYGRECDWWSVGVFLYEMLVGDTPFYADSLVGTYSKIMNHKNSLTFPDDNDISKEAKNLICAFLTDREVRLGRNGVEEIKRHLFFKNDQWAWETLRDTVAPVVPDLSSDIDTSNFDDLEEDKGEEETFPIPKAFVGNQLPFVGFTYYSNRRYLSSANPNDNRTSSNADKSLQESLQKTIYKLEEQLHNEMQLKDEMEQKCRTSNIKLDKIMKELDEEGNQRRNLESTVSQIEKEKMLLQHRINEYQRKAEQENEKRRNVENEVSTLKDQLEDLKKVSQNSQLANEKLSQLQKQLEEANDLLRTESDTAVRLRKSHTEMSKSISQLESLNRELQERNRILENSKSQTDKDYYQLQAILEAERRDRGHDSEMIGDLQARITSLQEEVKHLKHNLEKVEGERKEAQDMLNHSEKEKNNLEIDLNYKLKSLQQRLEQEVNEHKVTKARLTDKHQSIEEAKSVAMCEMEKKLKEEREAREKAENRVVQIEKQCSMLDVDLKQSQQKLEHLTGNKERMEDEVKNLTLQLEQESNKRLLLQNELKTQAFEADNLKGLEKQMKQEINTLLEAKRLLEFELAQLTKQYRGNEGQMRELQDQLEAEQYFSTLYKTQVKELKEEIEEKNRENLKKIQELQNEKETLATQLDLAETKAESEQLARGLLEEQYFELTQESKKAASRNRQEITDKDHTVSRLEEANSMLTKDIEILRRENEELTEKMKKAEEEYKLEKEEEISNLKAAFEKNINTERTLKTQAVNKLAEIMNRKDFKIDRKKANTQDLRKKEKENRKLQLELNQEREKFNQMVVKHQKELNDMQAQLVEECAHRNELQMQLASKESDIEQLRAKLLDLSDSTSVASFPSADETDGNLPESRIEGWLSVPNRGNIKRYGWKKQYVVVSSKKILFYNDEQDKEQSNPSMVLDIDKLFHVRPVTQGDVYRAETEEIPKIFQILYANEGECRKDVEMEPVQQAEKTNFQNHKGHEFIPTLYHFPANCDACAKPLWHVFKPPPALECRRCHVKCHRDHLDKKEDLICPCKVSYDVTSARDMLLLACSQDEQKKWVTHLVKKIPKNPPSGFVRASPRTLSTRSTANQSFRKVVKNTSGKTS

Structures are written as SMILES.

Consider `NC(=O)c1ccc(Oc2nccc(-c3c(-c4ccc(F)cc4)ncn3C3CCNCC3)n2)cc1`, for which the inhibition in assay [1] worked out at 2.68%; in assay [2], 2.53%; in [3], 1.91%; in [4], 3.83%; in [5] it was 3.82%; in assay [6], 1.9%. For the same compound, the inhibition in assay [7] worked out at 5.22%; in assay [8], 4.57%; in assay [9] it was 6.71%; in assay [10], 4.04%; in assay [11], 3.14%; in assay [12] it was 4.58%. The inhibition was 5.2% in [13]; 4.67% in [14]; 6.78% in assay [15]; 5.65% in [16]; 6.43% in assay [17]; 3.5% in [18]. Further, the results for the inhibition in assay [19] and in assay [20] were 3.99% and 2.81%, respectively.

What is called inhibition is the percentage by which the read-out fell short of the control.
